Experimental data reported in PubChem BioAssay (EPA / NIEHS).
Results filed as inconclusive are left out. Active and inactive are the calls of the source. Rule for the calls, unless noted: active = hit-call score of the fitted dose curve at least 0.9, where 1 is the maximum; inconclusive = response in the unintended direction; inactive = score below 0.9.

What follows are compounds tested against Nuclear receptor subfamily 1 group I member 3 (Homo sapiens) (UniProt Q14994) (assay: ATG_CAR_TRANS: Attagene TRANS-FACTORIAL HepG2 Assay for human Constitutive Androstane Receptor (CAR) (AID 2282969;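 note: activators raise reporter mRNA above DMSO so AC50 marks induction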)). Settings: HepG2 Attagene TRANS-FACTORIAL CAR reporter.
Nuclear receptor subfamily 1 group I member 3 (Homo sapiens), sequence (Q14994 whole entry, looked up, the tested form may be a part): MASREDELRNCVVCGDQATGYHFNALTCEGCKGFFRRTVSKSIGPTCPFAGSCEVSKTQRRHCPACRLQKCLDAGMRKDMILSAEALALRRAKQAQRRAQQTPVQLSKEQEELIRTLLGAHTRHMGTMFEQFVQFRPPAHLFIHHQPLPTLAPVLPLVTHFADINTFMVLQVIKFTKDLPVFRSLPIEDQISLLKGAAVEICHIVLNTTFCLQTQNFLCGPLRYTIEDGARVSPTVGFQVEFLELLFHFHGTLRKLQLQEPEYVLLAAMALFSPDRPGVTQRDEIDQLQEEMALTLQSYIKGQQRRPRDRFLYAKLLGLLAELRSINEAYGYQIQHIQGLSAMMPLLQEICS
In short: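 Signal is reporter mRNA induction relative to DMSO, measured 24 h after dosing by RT-PCR with fluorescent primer extension and capillary electrophoresis. Human HepG2 liver cells carried transiently transfected chimeric NR-Gal4/GAL4-UAS reporter constructs.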

SMILES	outcome
COP(=O)(O)OC	inactive
CO/N=C(/C(=O)OC)c1ccccc1COc1ccccc1C	inactive
CC(C)(C)c1ccccc1OP(=O)(Oc1ccccc1)Oc1ccccc1	inactive
CCOP(=S)(NC(C)C)Oc1ccccc1C(=O)OC(C)C (stereo unspecified)	inactive
CCOP(=O)(O)C(N)=O	inactive
c1nc[nH]n1	inactive
CCCCOCCOP(=O)(OCCOCCCC)OCCOCCCC	inactive
CCCCOCC1CO1 (stereo unspecified)	inactive
N#Cc1ccc(O)cc1	inactive
ClC(Cl)(Cl)c1ccccc1	inactive
CCOP(=S)(OCC)SCSc1ccc(Cl)cc1	inactive
CNC(=O)Oc1ccc(N(C)C)c(C)c1	inactive
c1ccc(OP(Oc2ccccc2)Oc2ccccc2)cc1	inactive
Nc1ccc2ccccc2c1	inactive
ClC1=C(Cl)C2(Cl)C3C(Cl)C(Cl)CC3C1(Cl)C2(Cl)Cl (stereo unspecified)	inactive

These compounds were tested against Estrogen receptor (Homo sapiens) (UniProt P03372) (assay: ATG_ERa_TRANS: Attagene TRANS-FACTORIAL HepG2 Assay for human Estrogen Receptor alpha (ERa) (AID 2282970)). Settings: HepG2 Attagene TRANS ERa GAL4 reporter, mRNA.
Estrogen receptor (Homo sapiens), sequence (P03372 whole entry, looked up, the tested form may be a part): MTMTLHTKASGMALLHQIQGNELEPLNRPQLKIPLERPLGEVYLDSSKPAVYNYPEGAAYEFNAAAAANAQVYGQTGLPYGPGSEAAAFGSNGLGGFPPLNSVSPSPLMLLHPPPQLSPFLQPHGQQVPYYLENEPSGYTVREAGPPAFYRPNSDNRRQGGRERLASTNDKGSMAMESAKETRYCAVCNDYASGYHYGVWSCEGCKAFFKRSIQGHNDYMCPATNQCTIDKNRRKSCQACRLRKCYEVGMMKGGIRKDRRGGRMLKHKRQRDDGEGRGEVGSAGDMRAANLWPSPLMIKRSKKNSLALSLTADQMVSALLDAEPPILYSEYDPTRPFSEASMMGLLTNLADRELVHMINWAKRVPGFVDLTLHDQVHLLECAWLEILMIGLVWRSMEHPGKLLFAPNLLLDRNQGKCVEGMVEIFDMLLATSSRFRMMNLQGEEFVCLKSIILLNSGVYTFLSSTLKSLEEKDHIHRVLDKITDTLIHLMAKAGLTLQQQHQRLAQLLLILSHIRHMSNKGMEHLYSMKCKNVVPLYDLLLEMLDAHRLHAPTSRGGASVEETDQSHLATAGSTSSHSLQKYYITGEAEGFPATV
In short: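 Liver-derived HepG2 cells expressing chimeric nuclear receptor-Gal4 proteins from transient transfection were exposed for 24 hours. Gain of reporter mRNA signal versus DMSO, read by capillary electrophoresis of FAM-labelled PCR products, was recorded.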

SMILES	outcome	AC50
COP(=O)(O)OC	inactive	
CO/N=C(/C(=O)OC)c1ccccc1COc1ccccc1C		2.6 µM (active)
CCCCC(CC)COC(=O)c1c(Br)c(Br)c(Br)c(Br)c1C(=O)OCC(CC)CCCC (stereo unspecified)	inactive	
CCOP(=S)(NC(C)C)Oc1ccccc1C(=O)OC(C)C (stereo unspecified)		3.51 µM (active)
O=[N+]([O-])c1cc(Cl)ccc1Cl	inactive	
Cc1ccc(O)cc1C		72.4 µM (active)
CCOP(=O)(O)C(N)=O	inactive	
OCC1CO1 (stereo unspecified)	inactive	
CC(C)(C)N(NC(=O)c1ccc(Cl)cc1)C(=O)c1ccccc1	inactive	
c1nc[nH]n1		24.8 µM (active)
CCCCOCCOP(=O)(OCCOCCCC)OCCOCCCC	inactive	
ClC(Cl)(Cl)c1ccccc1		45.2 µM (active)
CCOP(=S)(OCC)SCSc1ccc(Cl)cc1		3.48 µM (active)
c1ccc(OP(Oc2ccccc2)Oc2ccccc2)cc1		74.9 µM (active)
CC(C)CBr	inactive	
OCC(F)(F)OC(F)(F)C(F)(F)OC(F)(F)C(F)(F)OC(F)(F)CO		0.281 µM (active)
Nc1ccc([N+](=O)[O-])cc1Cl	inactive	
ClC1=C(Cl)C2(Cl)C3C(Cl)C(Cl)CC3C1(Cl)C2(Cl)Cl (stereo unspecified)		13.4 µM (active)

These compounds were tested against Steroid hormone receptor ERR1 (Homo sapiens) (UniProt P11474) (assay: ATG_ERRa_TRANS: Attagene TRANS-FACTORIAL HepG2 Assay for human Estrogen-Related Receptor alpha (ERRa) (AID 2282971)). Settings: HepG2 Attagene TRANS reporter, ERRa transactivation.
Steroid hormone receptor ERR1 (Homo sapiens), sequence (P11474 whole entry, looked up, the tested form may be a part): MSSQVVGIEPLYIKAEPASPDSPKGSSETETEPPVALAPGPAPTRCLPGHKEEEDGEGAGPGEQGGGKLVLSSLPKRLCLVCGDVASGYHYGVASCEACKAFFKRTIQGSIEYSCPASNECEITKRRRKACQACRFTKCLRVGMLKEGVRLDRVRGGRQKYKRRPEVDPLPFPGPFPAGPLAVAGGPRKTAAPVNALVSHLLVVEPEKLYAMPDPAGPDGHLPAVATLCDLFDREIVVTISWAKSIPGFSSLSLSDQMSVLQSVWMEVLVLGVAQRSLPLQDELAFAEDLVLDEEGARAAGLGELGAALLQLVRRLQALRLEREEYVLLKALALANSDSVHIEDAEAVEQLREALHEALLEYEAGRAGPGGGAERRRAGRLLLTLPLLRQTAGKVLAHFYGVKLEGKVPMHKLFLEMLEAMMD
In short: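 Reporter transcript induction was quantified by RT-PCR and capillary electrophoresis of FAM-labelled, HpaI-cut products after 24 h treatment of HepG2 cells carrying transiently transfected GAL4-UAS reporter units and an exogenous ERRa-Gal4 fusion; activity scored as increase over DMSO.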

SMILES	outcome
Cc1c([N+](=O)[O-])cc2c(c1[N+](=O)[O-])C(C)(C)CC2(C)C	inactive
CC(C)(C)c1ccccc1OP(=O)(Oc1ccccc1)Oc1ccccc1	inactive
CCOP(=S)(NC(C)C)Oc1ccccc1C(=O)OC(C)C (stereo unspecified)	inactive
CCCCOCC1CO1 (stereo unspecified)	inactive
OCC(F)(F)OC(F)(F)C(F)(F)OC(F)(F)C(F)(F)OC(F)(F)CO	inactive
Nc1ccc2ccccc2c1	inactive

What follows are compounds tested against X-box-binding protein 1 (Homo sapiens) (UniProt P17861) (assay: ATG_Xbp1_CIS: Attagene CIS-FACTORIAL HepG2 Assay for human X-box Binding Protein 1 (XBP1) (AID 2282972; active = hit-call score of the fitted dose curve at least 0.9, where 1 is the maximum; inactive = score below 0.9)). Settings: HepG2 XBP1 cis-element reporter, Attagene multiplex; actives raise or lower the signal.
X-box-binding protein 1 (Homo sapiens), sequence (P17861 whole entry, looked up): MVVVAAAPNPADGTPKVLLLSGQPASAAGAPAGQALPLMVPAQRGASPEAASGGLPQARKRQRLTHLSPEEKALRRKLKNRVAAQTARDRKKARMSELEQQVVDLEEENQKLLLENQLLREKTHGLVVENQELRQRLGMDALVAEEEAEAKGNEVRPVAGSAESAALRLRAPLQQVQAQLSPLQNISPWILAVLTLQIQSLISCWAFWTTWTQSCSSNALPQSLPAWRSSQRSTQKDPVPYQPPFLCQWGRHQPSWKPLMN
In short: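 Human hepatoma HepG2, cis-element reporter system, 24 h treatment; mRNA quantified by RT-PCR/CE fluorescence; fit relative to DMSO.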

SMILES	outcome	AC50
CCC1(c2ccccc2)C(=O)N=C(O)NC1=O (stereo unspecified)	inactive	
COP(=O)(O)OC	inactive	
CO/N=C(/C(=O)OC)c1ccccc1COc1ccccc1C		35.2 µM (active)
N#Cc1c(-c2ccc(Cl)cc2)[nH]c(C(F)(F)F)c1Br	inactive	
Cc1c([N+](=O)[O-])cc2c(c1[N+](=O)[O-])C(C)(C)CC2(C)C	inactive	
CC(C)(C)c1ccccc1OP(=O)(Oc1ccccc1)Oc1ccccc1	inactive	
CCCCC(CC)COC(=O)c1c(Br)c(Br)c(Br)c(Br)c1C(=O)OCC(CC)CCCC (stereo unspecified)	inactive	
CCOP(=S)(NC(C)C)Oc1ccccc1C(=O)OC(C)C (stereo unspecified)	inactive	
O=[N+]([O-])c1cc(Cl)ccc1Cl	inactive	
Cc1ccc(O)cc1C	inactive	
CCOP(=O)(O)C(N)=O	inactive	
OCC1CO1 (stereo unspecified)	inactive	
Cn1[nH]nnc1=S	inactive	
CC(C)(C)N(NC(=O)c1ccc(Cl)cc1)C(=O)c1ccccc1	inactive	
c1nc[nH]n1	inactive	
O=C(O)C1C(C(=O)O)C2(Cl)C(Cl)=C(Cl)C1(Cl)C2(Cl)Cl (stereo unspecified)	inactive	
CC(O)C#N (stereo unspecified)	inactive	
O=C(O)CF	inactive	
CCCCOCCOP(=O)(OCCOCCCC)OCCOCCCC	inactive	
C=C(C)C(=O)OCC1CO1 (stereo unspecified)	inactive	

SMILES	outcome	AC50
CCCCOCC1CO1 (stereo unspecified)	inactive	
N#Cc1ccc(O)cc1	inactive	
ClC(Cl)(Cl)c1ccccc1	inactive	
Oc1ccc(I)cc1	inactive	
CCOP(=S)(OCC)SCSc1ccc(Cl)cc1	inactive	
CNC(=O)Oc1ccc(N(C)C)c(C)c1	inactive	
CC(C)(C)c1ccc(O)cc1		171 µM (active)
O=C(O)C(Cl)Cl	inactive	
c1ccc(OP(Oc2ccccc2)Oc2ccccc2)cc1	inactive	
CC(C)CBr	inactive	
OCC(F)(F)OC(F)(F)C(F)(F)OC(F)(F)C(F)(F)OC(F)(F)CO	inactive	
Nc1ccc(Cl)cc1	inactive	
COC(N)=O	inactive	
Nc1ccc2ccccc2c1	inactive	
Nc1ccc([N+](=O)[O-])cc1Cl	inactive	
CCOS(=O)(=O)OCC	inactive	
Cc1cccc(N)c1	inactive	
ClC1=C(Cl)C2(Cl)C3C(Cl)C(Cl)CC3C1(Cl)C2(Cl)Cl (stereo unspecified)	inactive	
CC1=C(C(=O)Nc2ccccc2)S(=O)(=O)CCO1	inactive	

These compounds were tested against Androgen receptor (Homo sapiens) (UniProt P10275) (assay: ATG_AR_TRANS: Attagene TRANS-FACTORIAL HepG2 Assay for human Androgen Receptor (AR) (AID 2282973)). Settings: HepG2 Attagene TRANS-FACTORIAL AR reporter transcription.
Androgen receptor (Homo sapiens), sequence (P10275 whole entry, looked up, the tested form may be a part): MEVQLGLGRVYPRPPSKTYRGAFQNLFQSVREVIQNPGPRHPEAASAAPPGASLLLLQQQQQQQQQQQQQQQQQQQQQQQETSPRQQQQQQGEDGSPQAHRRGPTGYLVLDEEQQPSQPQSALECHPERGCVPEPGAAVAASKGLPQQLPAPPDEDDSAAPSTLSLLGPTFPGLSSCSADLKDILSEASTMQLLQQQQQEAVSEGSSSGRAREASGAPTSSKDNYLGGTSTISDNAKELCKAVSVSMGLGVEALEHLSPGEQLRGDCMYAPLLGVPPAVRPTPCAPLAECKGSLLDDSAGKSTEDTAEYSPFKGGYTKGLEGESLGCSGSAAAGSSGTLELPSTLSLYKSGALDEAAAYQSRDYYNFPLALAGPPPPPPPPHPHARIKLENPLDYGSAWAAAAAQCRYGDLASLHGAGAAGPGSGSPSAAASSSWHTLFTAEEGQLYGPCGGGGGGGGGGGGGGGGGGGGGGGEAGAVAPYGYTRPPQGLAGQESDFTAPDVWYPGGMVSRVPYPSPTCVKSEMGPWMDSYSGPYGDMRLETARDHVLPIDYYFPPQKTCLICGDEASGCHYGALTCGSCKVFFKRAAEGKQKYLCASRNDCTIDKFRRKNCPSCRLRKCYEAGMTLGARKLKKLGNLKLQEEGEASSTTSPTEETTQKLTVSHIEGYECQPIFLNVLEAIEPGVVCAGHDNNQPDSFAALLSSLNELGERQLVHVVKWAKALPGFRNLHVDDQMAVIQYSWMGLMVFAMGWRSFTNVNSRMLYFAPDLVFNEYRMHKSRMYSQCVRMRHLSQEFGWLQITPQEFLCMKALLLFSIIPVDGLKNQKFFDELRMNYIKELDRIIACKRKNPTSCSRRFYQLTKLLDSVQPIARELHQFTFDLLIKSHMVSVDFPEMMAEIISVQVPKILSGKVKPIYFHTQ
In short: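 Steps: transfect HepG2 with multiple GAL4-UAS reporter transcription units (TRANS format, exogenous NR-Gal4 protein); dose 24 h; isolate RNA, reverse-transcribe, PCR-amplify, FAM-label, HpaI-digest; resolve by capillary electrophoresis. Positive direction vs DMSO.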

SMILES	outcome
COP(=O)(O)OC	inactive
CO/N=C(/C(=O)OC)c1ccccc1COc1ccccc1C	inactive
N#Cc1c(-c2ccc(Cl)cc2)[nH]c(C(F)(F)F)c1Br	inactive
CC(O)C#N (stereo unspecified)	inactive
CC(C)CBr	inactive
OCC(F)(F)OC(F)(F)C(F)(F)OC(F)(F)C(F)(F)OC(F)(F)CO	inactive
Nc1ccc([N+](=O)[O-])cc1Cl	inactive
ClC1=C(Cl)C2(Cl)C3C(Cl)C(Cl)CC3C1(Cl)C2(Cl)Cl (stereo unspecified)	inactive
